Test results reported in PubChem BioAssay AID504444 (National Center for Advancing Translational Sciences (NCATS), 2011).
Out of some 360,000 compounds screened, about 7,500 (2.1%) were called active. Another 20% or so got no clear call; they are omitted. Calls come from the whole dose curve; as a rule, active = well fitted inhibition curve with a large enough effect; inconclusive = small, poorly fitted or top-dose-only effect, or effect the other way; inactive = flat fitted curve, though single readings scatter. For the sample, actives were picked, then their nearest neighbours and some compounds at random.

Test: Nrf2 qHTS screen for inhibitors; note: nearly all actives have a fitted effect of over 60% in size
Details: A549 ARE-Fluc reporter, luciferase luminescence, 18-24 h; series mostly up to 46 µM; activity change, negative = inhibition: at the top concentration
Summary of the method: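 Nrf2 activity is the BugLite luminescence, read 15 min after reagent at room temperature, following CellTiter-Fluor cytotoxicity readout (30 min, 37C). Compound titrations were applied for 18-24 h to 5000 A549 ARE_Fluc cells/well in 5% FBS OPTI-MEM.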
% is set by controls: 0 for no effect and ±100 for the full control effect; potency is the fitted concentration of half-maximal effect.

Activity change, negative = inhibition, inactive:
O=C(C[C@@H]1C/C=C\CCC(=O)OC[C@@H]2CCCN2C1=O)NCCO -13.3%, COc1ccccc1NC(=O)C(=O)c1cc(C)n(-c2ccccc2F)c1C 23.5%, COc1ccc(C(CNC(=O)c2cccc(NS(=O)(=O)c3ccc(C)c(F)c3)c2)N2CCCC2)cc1 (configuration not stated) -7.76%, CC1CCN(C(=O)c2ccc3c(c2)NC(=O)CN3)CC1 -7%, Cc1cccc(Nc2nc(NCCO)nc(N3CCCC3)n2)c1 -11.3%, Cc1cc2c(s1)c1cnn(Cc3c(F)cccc3Cl)c(=O)c1n2C 16.9%, CC(=O)Nc1ccc(C(=O)CSc2nc3ccc(C)cc3[nH]2)cc1 26.7%, C=CCSc1nc2ccccc2[nH]1 7.89%, O=S(=O)(c1ccc2c(c1)OCCCO2)N1CCN(S(=O)(=O)c2c(F)cccc2F)CC1 18.5%, COC(=O)CSc1nc2ccccc2c(=O)n1Cc1ccccc1 4.16%, CC1(C)Cc2c(cnn2-c2cccc(F)c2)C(NC(=O)c2cc[n+]([O-])cc2)C1 (configuration not stated) -0.279%, COc1ccc(CNCCCn2cnc3c(OCc4ccccc4)ncnc32)cc1 19.7%, O=C(O)CC/C(=N\NC(=O)c1ccc(F)cc1)c1ccc(Br)cc1 7.74%, CSCCC(NC(=O)COc1ccccc1)C(=O)OCc1ccc(Cl)cc1 (configuration not stated) -14.7%, COC(=O)c1ccccc1NC(=O)c1ccc(C#N)cc1 -19.4%, C=CCNc1scc(-c2ccccc2)[n+]1CC=C 17.2%, COc1ccc2cc(C3=CC(=O)C[C@H](c4ccc5c(c4)OCO5)C3)ccc2c1 -11.8%, CN(C)CCNC(=O)Nc1cccc(Cl)c1Cl -2.8%, COc1ccc(Cl)cc1NC(=O)c1sc2nc3c(cc2c1N)CN(C)CC3 1.59%, COc1cc(OC)cc(-c2c(-c3cccs3)c3cc(-c4ccc(OC)nc4)ccc3n2C)c1 -22.5%, Cc1ccc(NC(=O)COC(=O)C2CC2)cc1S(=O)(=O)N1CCOCC1 8.96%

Potency, active:
CC1(C)O[C@@H]2CC3C4C[C@H](F)C5=CC(=O)C=CC5(C)C4C(O)CC3(C)[C@]2(C(=O)CO)O1 (some centres not stated) 0.0046 µM, CCc1cc2c(N3CCN(c4nnc(CC)s4)CC3)ncnc2s1 23.1 µM, CCn1c2ccccc2c2nnc(N3CCN(c4cc(C)ccc4C)CC3)nc21 20.6 µM, Oc1c(CN2CCCC2)cc(COCc2ccccc2)c2cccnc12 16.4 µM, O=C1C=CC(=O)N1c1ccc(N2CCCCC2)cc1 25.9 µM, CCc1ccc(CN(C)C(=O)CCc2nnc(-c3ccc(-c4ccccc4)cc3)o2)nc1 18.4 µM
